# Compound activity: PubChem, several laboratories
# BioA inh = M. tuberculosis BioA enzyme inhibitors, primary screen, biochemical, plate reader, single point, HTS. purified M. tuberculosis BioA enzyme. 360,000 compounds, 0.096% hits. AID 602481, 2012. inhibition, % at 9.99 µM; in the data active = inhibition above about 40%
# PfHsp40 rescue = rescue of yeast from PfHsp40 toxicity, primary screen, S. cerevisiae, ATP luminescence. S. cerevisiae expressing PfHsp40, growth rescue. growth rescue, % at 12.5 µM. 340,000 compounds, 0.68% hits. AID 504582, 2011; in the data active = growth rescue above about 28%, passing the limit was not always enough;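 note: yeast W303a lacking pdr1 and pdr3 grown in galactose medium; growth measured after three days at 30 °C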
# DUSP3 inh = VHR1 phosphatase inhibitors, primary screen, biochemical, absorbance, uHTS; Dual specificity protein phosphatase 3 (Homo sapiens), P51452; recombinant VHR phosphatase, pNPP absorbance; inhibition, % at 13.3 µM; 290,000 compounds, 0.52% hits; AID 1654, 2009; in the data active = inhibition above about 50%
# Vc quorum ag = inducers of Vibrio cholerae quorum light production without autoinducers, primary screen, BH1578 luxS cqsA deficient, single point. V. cholerae BH1578 lux reporter, luminescence, 6 h. activation, % at 18.7 µM. 350,000 compounds, 0.16% hits. AID 588436, 2011; in the data active = activation mostly above about 9.7%, no sharp cut-off
# Yp Topo-I inh = Yersinia pestis topoisomerase I inhibitors, primary screen, biochemical, cleavage product accumulation, plate reader, single point; DNA topoisomerase I (Yersinia pestis CO92); Y. pestis Topo-I cleavage product accumulation; activity, % at 10 µM; 360,000 compounds, 0.064% hits; AID 504884, 2011; in the data active = activity above about 50%, passing the limit was not always enough
# TcdB GH inh = TcdB glycohydrolase inhibitors, primary screen, biochemical, single point, plate reader. Toxin B (Clostridioides difficile), P18177. TcdB glycohydrolase enzymatic assay. inhibition, % at 9.99 µM. 350,000 compounds, 0.24% hits. AID 652162, 2013; in the data active = inhibition above about 10%
# The depositor's hits bear a star; i = inactive; · = no result given. A selection: hits, their analogues and other compounds. The true share with any hit is near 1.2%.
SMILES,BioA inh,PfHsp40 rescue,DUSP3 inh,Vc quorum ag,Yp Topo-I inh,TcdB GH inh
CCOc1cc(C(=O)NCc2ccc(C)cc2)ccc1OCC(=O)N1CCOCC1,·,1,51*,i,3,0
CN1c2ccc(-c3ccccc3)cc2[C@H]2[C@H](CCN2C(=O)c2ccc(F)cc2)[C@H]1CO,5,·,·,·,·,1
C[C@H](CO)N1C[C@H](C)[C@@H](CN(C)Cc2ccc(C(F)(F)F)cc2)Oc2ccc(NS(=O)(=O)c3cccs3)cc2CC1=O,2,·,·,·,·,0
C/C=C/c1ccc([C@@H]2[C@@H](CO)N3CCCCN(C(=O)Nc4ccc(F)cc4)C[C@@H]23)cc1,-3,·,·,·,·,0
CC(c1ccccc1)n1c(N2CCNCC2)nc2c1c(=O)[nH]c(=O)n2C (stereo not drawn),-1,-1,56*,-1,9,1
CN(CCCCCCN(C)Cc1ccccc1O)Cc1ccccc1O,-3,1,52*,-1,-1,0
COc1ccc(N2CCN(C(=O)c3nn(C)c4c3CS(=O)(=O)c3ccccc3-4)CC2)cc1,-1,2,-4,i,17,0
COc1ccc(NC(=O)c2cc(S(=O)(=O)N3CCc4ccccc43)cn2C)cc1OC,0,-1,-18,-1,30,16*
COc1cc(/C=C(\C#N)C(=O)Nc2ccc3c(c2)OCCO3)ccc1O,·,13,-11,i,-12,15*
Cc1cc(C(=O)Nc2ccccc2Cl)c2ccccc2n1,-2,0,-11,0,-1,1
COC(=O)CCc1c(C)c(C(=O)c2ccc(F)cc2)c2ccccn12,·,-1,10,0,12,6
COc1cccc(NC(=O)CSc2ccc3nnc(-c4cccnc4)n3n2)c1,1,1,24,-1,0,1
N#Cc1c(=O)c2nc(NCCCO)ncc2n2c(=O)c3ccccc3[nH]c12,·,83*,12,0,13,1
CN(C)n1cccc1/C=C(\C#N)S(=O)(=O)c1ccc(Cl)cc1,-1,49*,8,i,19,0
COc1cc2c(cc1OC)C1(CCCC1)CNC2c1cccc([N+](=O)[O-])c1 (stereo not drawn),2,-1,-2,0,1,0
COc1ccccc1N1C(=O)CC(N2CCc3ccccc32)C1=O (stereo not drawn),-2,-2,27,i,5,·
O=c1cc(-c2c(O)c3ccccc3n(Cc3ccccc3)c2=O)[nH][nH]1,·,155*,18,-1,6,1
O=C1NC(=O)C(=Cc2ccccc2OCCOc2ccc([N+](=O)[O-])cc2)C(=O)N1,·,45*,1,0,-3,·
CN(C)S(=O)(=O)c1cccc(C(=O)Nc2cc(Cl)cc(Cl)c2)c1,1,4,23,-1,-11,·
COC(=O)CCC(=O)NC(=S)Nc1ccc(S(=O)(=O)Nc2cc(C)on2)cc1,1,-1,-2,i,11,0
CC1(C(=O)Nc2cnc3ccccc3c2)CCN1CCOc1ccccc1 (stereo not drawn),-1,·,·,1,-8,0
COc1ccc(OC)c(-c2c3cc(O)c(=O)cc-3oc3cc(O)c(O)cc23)c1,·,287*,8,0,-6,·
COC(=O)c1c(NC(=O)CCc2ccc(C)o2)sc(C)c1C,0,0,7,i,5,·
CCN1CCN(C(=S)c2ccc(Br)cc2)CC1,0,0,52*,1,-8,1
O=C(NCc1ccccc1)C1=C[C@H](C2CCCCC2)C[C@H](OCc2ccc(CO)cc2)O1,1,3,10,0,12,-1
SMILES,BioA inh,PfHsp40 rescue,DUSP3 inh,Vc quorum ag,Yp Topo-I inh,TcdB GH inh
COC(=O)COc1ccc(NC(=O)Cn2nc(-c3ccccc3)c3ccccc3c2=O)cc1,0,-1,7,0,15,2
Cc1cc(C)c(S(=O)(=O)N2CCN(S(=O)(=O)N3CCC(C)CC3)CC2)c(C)c1,-1,-1,-1,0,4,1
c1ccc(Cn2ccc(-c3cnc(-c4ccccc4)s3)n2)cc1,·,69*,16,i,-7,·
O=C(c1ccccc1Br)N1CCN(c2ncccn2)CC1,-1,0,14,i,-2,0
Cc1nc2ccc(C(=O)Nc3ccccc3Cl)cc2s1,-1,77*,39,i,-3,2
COc1ccc(NS(=O)(=O)c2cc(N=Nc3c(O)[nH]c(=O)[nH]c3=O)ccc2Cl)cc1,1,0,·,i,2,11*
CC(=O)Nc1c(-c2ccc3ccccc3c2)nc2ccccn12,0,-1,21,i,4,0
COc1cnc(-c2ccccn2)nc1Sc1ccccc1,·,268*,12,0,38,0
O=C(C[C@H]1CC[C@H]2[C@@H](COC[C@@H](O)CN2Cc2ccccc2)O1)NCCc1ccccc1,0,·,·,·,·,15*
CCc1ccc(-c2cc(C(=O)N/N=C/c3ccccn3)[nH]n2)cc1,·,-1,-4,-1,17,1
O=C(CC1SC(=O)N(Cc2ccccc2)C1=O)Nc1nccs1 (stereo not drawn),-1,-1,53*,0,1,-8
CC[n+]1c(/C=C/C=C/c2ccc(N(C)C)cc2)sc2ccccc21,0,245*,4,i,-17,10
CC(=O)/C(C#N)=C1\NC(=O)C(Cc2ccccc2Cl)S1 (stereo not drawn),-1,39*,-1,i,-6,·
COc1ccc(OC)c(S(=O)(=O)N(C)CC(=O)N2CCCCC2)c1,-2,0,53*,0,10,1
CCCn1c(NC(=O)c2ccc(C)cc2)nc2ccccc21,-2,1,6,i,0,·
COc1ccc(-c2[nH]ncc2N=Nc2cc(C)cc(C)c2)cc1,·,0,35,0,5,1
CC(C)[C@H](CN1CCC[C@H]1CN1C(N)=NC[C@@H]1Cc1ccccc1)N1C[C@@H](Cc2ccccc2)N(CCc2ccc(Cl)c(Cl)c2)C1=N,0,35*,·,i,-7,·
CC(C)CCNC(=O)c1onc(CSc2ccncc2)c1C(=O)NCCC(C)C,0,4,7,1,24,2
CCOC(=O)C1=C(CN2CCN(C(=O)c3ccco3)CC2)NC(=O)NC1c1ccc(OC(C)C)cc1 (stereo not drawn),44*,0,8,0,25,2
O=C(c1ccc(Br)o1)N1CCN(Cc2ccc3c(c2)OCO3)CC1,14,-1,8,0,15,·
COc1ccc(NC(=O)CN2CCN(c3nc(-c4ccc(F)cc4)cs3)CC2)c(OC)c1,·,1,24,0,54*,1
Nc1c(C(=O)Nc2ccc(S(=O)(=O)N3CCCC3)cc2)sc2nc3cc4c(cc3cc12)CCC4,·,0,51*,i,0,·
COc1c2ccc(C(=O)NCCCCc3ccccc3)cc2nn1C,-1,7,-24,6,4,14*
COc1cc2c(cc1OC)C(c1ccc(O)cc1)NCC2 (stereo not drawn),-1,74*,-8,i,-8,1
Brc1ccccc1OCCCCn1cnc2ccccc21,·,1,30,0,15,1
